Screening data (PubChem)
This is a sample that favours compounds with a hit; in the whole collection about 2.8% have one here.
NCF1 inh: p47phox (human) inhibition. P14598. p47phox/p22phox peptide binding, fluorescence polarization, 2 h. inhibition, % at 24.7 µM. 220,000 tested, 0.53% active. AID 1274;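 active = inhibition above about 30%, limit read from the data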
PGE2 EP2 inh: EP2 receptor (human) inhibition; P43116; C6 glioma cells expressing human EP2, cAMP TR-FRET; cells stimulated with saturating PGE2; inhibition, % at 25 µM; 260,000 tested, 0.52% active; AID 1422;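 active = percent inhibition above 40 after rounding to a whole number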;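 also: rat C6 glioma host cells with rolipram phosphodiesterase inhibitor present; the protocol text gives 20 µM as final concentration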
HSV augment: HSV replication enhancement; 220,000 tested, 0.005% active; maximum fold increase; HSV replication augmentation in cells, fold increase; in the data active = maximum fold increase above about 1.5; tested in PC3 cells
Wee1 degr inh: inhibitors of human Wee1 degradation. HeLa Luc-Wee1K328M stability, luciferase luminescence; 100% = proteasome inhibitor MG132 effect. 220,000 tested, 1.2% active. reporter increase, % at 5 µM;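 active = activation above the mean of all tested compounds plus 3 SD, set per screening run, cut at about 8.8% in these data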;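 also: cells exposed to compound for 20 h before luminescence read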
Furin inh: blocks human furin protease activity | P09958 | purified furin, fluorogenic substrate cleavage | inhibition, % at 20 µM or 30 µM | 220,000 tested, 0.061% active | AID 463115; in the data active = inhibition above about 25%
Target sequence (P09958 108-714 limits assumed): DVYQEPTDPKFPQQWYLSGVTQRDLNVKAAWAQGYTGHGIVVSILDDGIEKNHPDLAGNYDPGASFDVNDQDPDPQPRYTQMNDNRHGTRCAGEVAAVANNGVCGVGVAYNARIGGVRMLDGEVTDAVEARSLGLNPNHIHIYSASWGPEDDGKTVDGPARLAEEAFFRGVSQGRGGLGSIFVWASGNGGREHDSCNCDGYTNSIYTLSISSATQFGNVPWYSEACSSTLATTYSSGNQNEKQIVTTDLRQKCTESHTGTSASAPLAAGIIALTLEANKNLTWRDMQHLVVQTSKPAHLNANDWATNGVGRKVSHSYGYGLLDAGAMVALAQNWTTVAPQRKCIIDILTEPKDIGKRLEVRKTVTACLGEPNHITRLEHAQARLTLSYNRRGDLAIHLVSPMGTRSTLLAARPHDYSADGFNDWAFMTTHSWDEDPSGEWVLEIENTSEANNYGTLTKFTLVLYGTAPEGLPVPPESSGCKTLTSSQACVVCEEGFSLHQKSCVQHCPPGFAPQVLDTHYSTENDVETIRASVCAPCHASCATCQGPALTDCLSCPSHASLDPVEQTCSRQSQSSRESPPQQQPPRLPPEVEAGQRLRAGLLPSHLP
EP2 mod: modulates human prostaglandin E2 receptor EP2 signaling. 260,000 tested, 0.83% active. induction, % at 25 µM. AID 940. EP2-expressing cells, cAMP HTRF FRET, PGE2 co-stimulation;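 active = compounds whose cAMP rise, as percent of the full-agonist control response, exceeds 60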;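 also: rat C6 glioma line stably carrying human EP2 under a CMV promoter; the protocol text gives 20 µM as final concentration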
Numbers stand for hits; 0 = inactive; - = not tested or not shown.

SMILES	NCF1 inh	PGE2 EP2 inh	HSV augment	Wee1 degr inh	Furin inh	EP2 mod
Cn1c(Cc2ccccc2)nnc1SCC(=O)N1CCOCC1	83.4	0	0	0	0	0
COCCNC(=O)C1CC(c2ccc(Cl)cc2)=NO1 (centres undefined)	-	0	-	-	-	0
CCN1CCN(CCNC(=O)c2ccc(/C=C3/Sc4ccccc4N(Cc4cccc(Cl)c4)C3=O)cc2)CC1	72	0	0	0	0	0
Cc1ccc2c(c1)c1nc3ccccc3nc1n2CC(N)=O	-	0	-	-	-	0
O=C(COC(=O)c1cccs1)c1ccc(Cl)cc1	-	0	-	-	-	0
COCCN1CCN(c2c(C)c(C)nc3c(-c4ccccc4)c(C)nn23)CC1	-	-	-	-	-	0
CCOC(=O)c1nn(-c2ccc(F)cc2)c2nc(-c3ccccc3)c(C#N)c(=O)n12	0	0	0	0	0	65
O=C(Cc1cccc(F)c1)N1CCC(n2nc(-c3ccco3)ccc2=O)CC1	-	-	-	-	-	0
COc1ccc(Nc2cc(C(=O)NCCCN3CCN(C)CC3)c3ccccc3n2)cc1OC	73	0	0	0	0	0
Cc1cc(Cl)ccc1OCCCC(=O)N1CCCCC1	0	0	0	0	0	0
CCCNc1cc(C)oc(=O)c1C(=O)CCC	0	0	0	0	0	0
COc1cc(C=O)c(Br)cc1OCC(=O)NCCc1ccccc1	0	0	0	0	0	0
COc1ncccc1-c1nnn(-c2ccc(Cl)nc2)n1	0	0	0	9.7	0	0
Cc1nc2ccccn2c1C(=O)CSc1ccccc1Cl	0	0	0	0	0	0
Cc1ccc2cc(CN(Cc3ccc4c(c3)OCO4)S(=O)(=O)c3ccccc3)c(=O)[nH]c2c1	-	0	-	-	-	0
CCCN1CC2=C(C1=O)C(c1ccc(O)c(OC)c1)NC(=O)N2 (centres undefined)	-	-	-	-	-	0
CCC1=NN2C(=N)/C(=C\c3cccn3-c3ccc(Br)cc3)C(=O)N=C2S1	43	0	0	0	0	0
CC(=O)c1sc(-c2ccccc2)cc1NS(=O)(=O)c1ccc(C)cc1	0	73.8	0	0	0	0
OC1C[C@H]2CC[C@@H](C1)N2CCCN1c2ccccc2Sc2ccc(Cl)cc21 (some centres undefined)	-	47	-	-	-	0
Cc1sc(NC(=O)c2ccccc2)c(C(c2ccccn2)N2CCN(CCO)CC2)c1C (centres undefined)	0	0	0	0	0	0
Cc1ccc(NC(=S)NC(C)(C)C)c([N+](=O)[O-])c1	0	0	0	0	0	0
CCC(C)(C)n1nnnc1C(c1cc2cc(C)ccc2[nH]c1=O)N(Cc1cccnc1)Cc1ccco1 (centres undefined)	-	0	-	-	-	0
COc1ccc(C(=O)Nc2sc(C(=O)Nc3ccccc3OC)c(C)c2C#N)cc1	-	0	-	-	-	0
O=C(COc1ccc(Cl)cc1Cl)Nc1ccc(CN2CCCCC2)cc1	38.2	0	0	0	0	0
Oc1ccc(Cl)cc1Cc1cc(Cl)cc(Cc2cc(Cl)ccc2O)c1O	-	57.7	-	-	-	0
SMILES	NCF1 inh	PGE2 EP2 inh	HSV augment	Wee1 degr inh	Furin inh	EP2 mod
Cc1cnc(NC(=O)CN2CCC(N3CCCCC3)CC2)s1	-	0	-	-	-	0
CCN1CCN(CCNC(=O)c2ccc3c(c2)N(Cc2ccc(F)cc2)C(=O)/C(=C/c2ccccc2)S3)CC1	62	0	0	0	0	0
Cc1coc2c1C(=O)C(=O)c1c-2ccc2c(C)cccc12	0	0	0	-	0	0
Cc1cc(C(=O)NNC(=O)c2ccc(S(=O)(=O)N(C)C)cc2)c(C)o1	0	0	0	9.5	0	0
CCC1(C)Cc2ccccc2-c2nc3n(c(=O)c21)CC(C(=O)O)S3 (centres undefined)	0	0	0	0	0	0
Cc1cc2cc(CN(CCO)C(=O)Nc3ccccc3Cl)c(=O)[nH]c2cc1C	-	0	-	-	-	0
O=C1C(Br)=Cc2cccc3cccc1c23	31	0	0	0	0	0
CCSCC1COC(c2cccn2Cc2ccc(C)cc2)=N1 (centres undefined)	0	0	0	0	0	0
COc1cc(C2SCCS2)cc(Br)c1Oc1ncccc1[N+](=O)[O-]	0	0	0	13	0	0
Cn1cnc([N+](=O)[O-])c1Sc1nc(N)nc2c1ncn2[C@@H]1C[C@H](O)[C@@H](CO)O1	-	48.1	-	-	-	0
CCn1c(C(CC(C)C)NC(=O)CCn2nc(C)cc2C)nc2cccnc21 (centres undefined)	-	0	-	-	-	0
O=C(c1ccco1)N(Cc1ccc([N+](=O)[O-])cc1)c1ccc(Br)cc1	0	0	0	0	0	0
O=C(NCCN1CCCCC1)c1ccc(Oc2cc(Cl)cc(Cl)c2)o1	30	0	0	0	0	0
Cc1cc(C(F)(F)F)c2c(N)nn(CCO)c2n1	-	0	-	-	-	0
O=C(NCc1cccc(Cl)c1)c1ccc2nc[nH]c2c1	0	0	0	0	0	0
COc1ccc2cc(CN(Cc3cccnc3)C(=S)Nc3ccc(C)cc3)c(=O)[nH]c2c1	-	0	-	-	-	0
CC(C)Oc1cccc(C(=O)Nc2ccc(Br)cc2F)c1	0	0	0	9.1	0	0
CN(C)c1ccc(/C=N/NC(=O)COc2ccccc2)cc1	0	0	0	0	0	0
C/C(=N\Nc1ccc(S(N)(=O)=O)cc1[N+](=O)[O-])c1ccc2c(c1)OCO2	37	0	0	0	0	0
O=C(OCCN(C1=NS(=O)(=O)c2ccccc21)c1ccccc1Cl)c1ccc(Cl)cc1	0	0	0	9.7	0	0
COc1cccc2c1C(=O)c1c(O)c3c(c(O)c1C2=O)C[C@](O)(C(=O)CO)C[C@@H]3O[C@@H]1C[C@H](N)[C@@H](O)[C@H](C)O1	-	40	-	-	-	0
Cc1cc(C)n(CC(O)CN(Cc2ccco2)Cc2[nH]c3ccc(F)cc3c2C)n1 (centres undefined)	-	0	-	-	-	0
Cc1ccc(C(=O)NNC(=O)c2ccc3ncccc3c2)cc1	32.9	0	0	0	0	0
CCOC(=O)c1oc2cc(OC(C)=O)ccc2c(=O)c1-c1ccc(OC)c(OC)c1	0	0	0	9.3	0	0
COc1ccccc1CCNC(=O)NC1CCCCC1	0	0	0	9.7	0	0
SMILES	NCF1 inh	PGE2 EP2 inh	HSV augment	Wee1 degr inh	Furin inh	EP2 mod
O=c1c2ccccc2c(-c2ccccc2)nn1-c1ccccc1	0	0	0	0	0	0
CC1=NOC(=O)/C1=C\c1ccc(-c2ccccc2Br)o1	0	44	0	0	0	0
CC(C)c1ccc(/C=C/C(=O)Nc2nncs2)cc1	0	0	0	9.5	0	0
Cn1nccc1C(=O)Nc1ccccc1C(=O)O	178	0	0	0	0	0
NC(=O)CSc1nc2ccc([N+](=O)[O-])cc2[nH]1	0	0	0	0	0	0
CCc1ccc(C(=O)NNc2ccccc2F)cc1	0	0	0	0	0	0
COc1ccc2nc3oc(C(=O)Nc4ccc(OC)c(OC)c4)cc3cc2c1	0	0	0	8.9	0	0
